From PubChem BioAssay AID504834 (National Center for Advancing Translational Sciences (NCATS), 2011)
About 22,000 (6.9%) of roughly 320,000 compounds were called active. Not shown: some 27% with an inconclusive outcome. The sample holds actives, similar compounds and a random draw of the others, so the mix is not that of the screen. A number with no mark means an inactive call. Calls follow the shape of the dose curve; as a rule, active = well fitted inhibition curve with a large enough effect; inconclusive = small, poorly fitted or top-dose-only effect, or another doubt; inactive = no such curve, though single readings can be large or run the other way.

Assay: Primary qHTS for delayed death inhibitors of the malarial parasite plastid, 96 hour incubation
Settings: P. falciparum luciferase reporter growth; series mostly up to 28.7 µM; activity change, negative = inhibition: at the top concentration
In short: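 Erythrocytes infected with luciferase-expressing P. falciparum were dispensed at 2% hematocrit and 0.05% parasitemia (final), then incubated with compounds 96 hours at 37 C in 5% CO2. Luminescence after detection reagent addition reported growth.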
% is scaled to controls: 0 for no effect and ±100 for the full control effect; potency is read from the fitted curve at half-maximal effect.

| SMILES | activity change, negative = inhibition | Potency |
| --- | --- | --- |
| CC(Cc1ccccc1)C(=O)N(C)Cc1ccccc1 (stereo not drawn) | 1.33% | – |
| c1cnc(N2CCN(c3ccc4ccccc4n3)CC2)nc1 | 264% | – |
| C=CCn1c(SCc2cc(C(=O)OC)c(C)o2)nnc1-c1ccncc1 | -0.417% [at 5.75 µM] | – |
| COc1cccc(N(CC(=O)NC2CCCC2)C(=O)Cn2nnc(-c3ccc(C)o3)n2)c1 | – | 11.7 µM (active) |
| NNC(=O)c1cccc(COCC(F)(F)C(F)F)c1 | 10.6% | – |
| CCO[C@H]1OC(C(=O)N2CCCCCCC2)=C[C@@H](c2ccc(C(F)(F)F)cc2)[C@@H]1CCCO | – | 3.29 µM (active) |
| CC1(C)CC(=O)C=C(c2ccc(Cl)c(C(F)(F)F)c2)C1 | – | 5.86 µM (active) |
| COc1cccc(N(CC(=O)NC2CCCC2)C(=O)Cn2nnc(-c3ccc(C)cc3)n2)c1 | 13.2% | – |
| COc1cc(C2C(C(=O)c3ccco3)=C(O)C(=O)N2c2cc(C)on2)ccc1OCc1ccccc1 (stereo not drawn) | -4.61% | – |
| CC(C)=CC(=O)Nc1nnc(-c2ccc(F)cc2)s1 | 31.8% | – |
| CN(CC(=O)Nc1ccc(N2CCOCC2)cc1)CC(=O)Nc1ccccc1[N+](=O)[O-] | 10.3% | – |
| CCC(NC(=O)C1CCCC1)c1ccc(C)cc1 (stereo not drawn) | 17% | – |
| CCN(C(=O)COC(=O)c1sccc1C)c1c(N)n(Cc2ccccc2)c(=O)[nH]c1=O | -27.9% | – |
| CCOc1ccc(C(=O)Nc2c3c(nn2-c2ccccc2)CS(=O)(=O)C3)cc1 | -17.2% | – |
| CCOC(=O)N1CCN(C(=O)C2CCN(S(=O)(=O)c3cc(Cl)ccc3OCC)CC2)CC1 | 38.7% | – |
| O=C(CN1CCN(c2ccc(Cl)cc2)CC1)c1ccccc1 | -0.965% | – |
| COc1ccc(-c2nnn(CC(=O)N(CCO)C(C(=O)NC3CCCC3)c3ccc(F)cc3)n2)cc1 (stereo not drawn) | 11.1% | – |
| Cc1nc2ccccc2n1CC(=O)N/N=C/c1cccs1 | – | 2.33 µM (active) |
| O=c1[nH]c(=O)n(-c2ccc(F)cc2)c(O)c1C=NCCN1CCCCC1 | -0.537% | – |
| CC(=O)c1nn(-c2cccc(Br)c2)cc1C(=O)c1cccc2ccccc12 | – | 6.57 µM (active) |
| CC(C)(C)NC(=O)C(c1ccco1)N(Cc1ccc2c(c1)OCO2)C(=O)Cn1nnc2ccccc21 (stereo not drawn) | – | 14.7 µM (active) |
| CC[C@H](C)C(=O)N[C@H]1CCCN1C(=O)/C=C/c1ccccc1 | 41% | – |
| Cc1ccccc1CCN(CC(=O)NC1CCCCC1)C(=O)c1csnn1 | – | 11.7 µM (active) |
| N#CCCN1CCN(S(=O)(=O)c2ccc(S(=O)(=O)NC3CC3)cc2)CC1 | 14.9% | – |
| O=C(NCc1ccco1)c1cc(-c2cccnc2)nc2ccc(Cl)cc12 | 17.9% | – |
| COc1ccc(-c2nc(CS(=O)CC(=O)NCc3ccccn3)c(C)o2)cc1 (stereo not drawn) | – | 11.7 µM (active) |

| SMILES | activity change, negative = inhibition | Potency |
| --- | --- | --- |
| CCn1c(SCC(=O)NC2CC2)nnc1-c1ccncc1 | 30.7% | – |
| Cc1ccc(NC(=O)CSc2sc3c(O)cc(=O)[nH]c3c2C#N)cc1C | -11.5% | – |
| Cc1ccc(C(=O)N2CCN(C3CCCCC3)CC2)s1 | 138% | – |
| Cc1ccc(-c2csc(-c3cc(C)on3)n2)cc1 | 82.6% | – |
| CCOc1ccc(CN(C)C(=O)c2ccc(=O)[nH]c2)cc1 | -5.36% | – |
| COc1cc(C(=O)NCC2(c3ccccc3)CCCC2)ccc1OC(C)C | 33% | – |
| CCN1CCN(C(=O)C2CCCN(S(=O)(=O)c3ccc(OC)c(OC)c3)C2)CC1 (stereo not drawn) | -7.76% | – |
| CC(=O)Nc1ccc(C(=O)/C=C/c2ccc[nH]2)cc1 | 80.9% | – |
| C=CCN1C2CCCC1CC(NC(=S)Nc1cccc(OC)c1)C2 (stereo not drawn) | 22.2% | – |
| COC(=O)C1=C(c2ccc(Cl)c(C(F)(F)F)c2)C[C@@H]2CC[C@H]1N2C(=O)NC1CC1 | – | 5.86 µM (active) |
| Cc1nn(CC(=O)N2CCCCC2)c(=O)c2nn(-c3ccccc3)c(C)c12 | -25.7% | – |
| Cc1ccc(C(=O)CN2C(=O)NC3(CCc4ccccc43)C2=O)c(C)c1 (stereo not drawn) | 3.08% | – |
| CC(C)(C)c1ccc(S(=O)(=O)N2CCN(C(=O)c3ccc4c(c3)C(=O)N(Cc3ccncc3)C4=O)CC2)cc1 | 1.22% | – |
| Cc1ccc(-c2cc(C(=O)NN)n[nH]2)o1 | -13.1% | – |
| CN(C)S(=O)(=O)c1ccc(N2CCCC2)c(C(=O)Nc2ccc(Br)cc2F)c1 | – | 8.28 µM (active) |
| CCC1(CC)NC(=O)N(CC(=O)OCC(=O)c2cc(C)c(C)cc2C)C1=O | 29.7% | – |
| Cc1ccc(C)c(S(=O)(=O)Nc2cccc(-n3cnnn3)c2)c1 | 1.62% | – |
| CCN(CC)c1nc(-c2ccccc2)cc(C(F)(F)F)c1C#N | -30% | – |
| CCOC(=O)c1ccc(N2C(=O)CC(N3CCN(C(=O)c4ccccc4)CC3)C2=O)cc1 (stereo not drawn) | 25.2% | – |
| Cc1cccc(OCC(=O)NCC(=O)N/N=C/c2ccc(N(C)C)cc2)c1 | – | 7.38 µM (active) |
| COc1ccc(/C=N/NC(=O)c2ccc(Cl)cc2)cc1COC(C)=O | 13.5% | – |
| CN(C)P(=S)(Nc1ccccc1)C(Cl)(Cl)Cl (stereo not drawn) | – | 8.28 µM (active) |
| Cn1cnc([N+](=O)[O-])c1Nc1ccccc1O | 62.5% | – |
| COC(=O)C1=C(c2cccc(OCc3ccccc3)c2)C[C@@H]2CC[C@H]1N2C(=O)NNCc1ccccc1 | – | 10.4 µM (active) |
| CCOC(=O)Cn1c(SC)nc2sc3c(c2c1=O)CC(C)(C)OC3 | 0.247% | – |
| Cc1ccc2[nH]c(=O)c(CN(CCCN(C)C)C(=O)Nc3cccc(Cl)c3)cc2c1 | – | 2.94 µM (active) |

| SMILES | activity change, negative = inhibition | Potency |
| --- | --- | --- |
| COC(=O)c1cn(C)c2ccc(S(=O)(=O)N3CC(C)CC(C)C3)cc2c1=O (stereo not drawn) | – | 3.7 µM (active) |
| O=S(=O)(NCCNS(=O)(=O)c1ccccc1)c1ccccc1 | 50.1% | – |
| CCOc1ccc(C(CC(=O)O)NC(=O)Cc2ccccc2)cc1OC (stereo not drawn) | 31.4% | – |
| COC(=O)C1(O)CC(C(C)C)=NN1C(=O)c1ccc(Cl)cc1 (stereo not drawn) | 14.7% | – |
| O=C(O)c1ccc(Cn2c(=S)[nH]c3cc(Cl)ccc3c2=O)cc1 | 20.1% | – |
| COc1ccccc1N(C)C(=O)c1cc(S(=O)(=O)N2CCc3ccccc32)cn1C | 0.199% | – |
| CN(C)c1ccc(C=C2C(=O)OC3(CCCC3)OC2=O)cc1 | 26.7% | – |
| O=C(CCN1C(=O)C2CCCCC2C1=O)Nc1ccc(OC(F)F)cc1 (stereo not drawn) | 5.43% | – |
| Cc1ccnc(NS(=O)(=O)c2ccc(NC(=O)c3oc4ccc(F)cc4c3C)cc2)n1 | 2.11% | – |
| O=C(c1ccc(Cl)cc1)N1N=C(c2ccccn2)CC1(O)C(F)(F)F (stereo not drawn) | – | 6.57 µM (active) |
| Cc1nc(-c2ccc(F)cc2)c(CC(=O)N(C)CC(=O)Nc2c(C)cccc2C)s1 | -26.7% | – |
| Cc1ccc(Cl)cc1NC(=S)N(CCN(C)C)Cc1cccs1 | 42.5% | – |
| Cc1cc(Br)ccc1NC(=S)NC1CCCC1 | -23.9% | – |
| CSCCC(NC(=O)c1ccco1)C(=O)Nc1cc(C)ccn1 (stereo not drawn) | 157% | – |
| O=C(NCc1ccncc1)C1CCCN(S(=O)(=O)c2ccc(Br)cc2)C1 (stereo not drawn) | 19.8% | – |
| Cc1cc(C)cc(NC(=O)COc2coc(CN3CCN(c4ccccc4)CC3)cc2=O)c1 | -27.2% | – |
| CC(C)NC(=O)COCc1cc(-c2ccc3c(c2)OCO3)on1 | -15.2% | – |
| Cc1cc(NC(=O)CCS(=O)(=O)c2ccc(F)cc2)no1 | 17.5% | – |
| COc1cccc(/C=C/C(=O)OCC(=O)N2CCCc3ccccc32)c1 | -2.45% | – |
| COc1ccc(-n2cc(CN(C)Cc3n[nH]c(=O)[nH]3)c(-c3cccc(F)c3)n2)cc1 | 1.24% | – |
| COc1ccc(CSc2nnnn2-c2ccc(C(=O)O)cc2)cc1 | 1.63% | – |
| CC(=O)Nc1sc2c(c1C(c1cccc(F)c1)N1CCN(CCO)CC1)CCCC2 (stereo not drawn) | – | 7.38 µM (active) |
| CN(C)S(=O)(=O)c1cccc(C(=O)Nc2cccnc2)c1 | – | 3.29 µM (active) |
| CC(C)[C@@H](NC(=O)OC(C)(C)C)C(=O)NCC1CCC(C(=O)N[C@@H](Cc2ccccc2)C(=O)O)CC1 (stereo partly drawn) | -3.55% | – |
| Cn1c(O)c(C=Nc2ccc3c(c2)CCC3)c(=O)n(C)c1=O | -0.84% | – |
| COc1ccc(C(=O)Nc2ccccc2C(=O)N/N=C/c2ccccc2OC)cc1 | -12.8% | – |

| SMILES | activity change, negative = inhibition | Potency |
| --- | --- | --- |
| CN1CCN(C(=O)C(=O)c2cn(CC(=O)N3CCCC3)c3ccccc23)CC1 | -2.05% | – |
| CCc1noc(C)c1C(=O)N1CCN(S(=O)(=O)c2cccc(C(F)(F)F)c2)CC1 | -2.53% | – |
| COc1cccc2cc(C(N)=O)/c(=N\NC(=O)c3ccccc3)oc12 | -23.7% | – |
| Cc1cccc(N(C(=O)Cn2nnc(-c3ccc(C)o3)n2)C(C(=O)NC2CCCC2)c2ccncc2)c1 (stereo not drawn) | -5.05% | – |
| CCOc1ccc(N(CC(=O)Nc2cccc(OC)c2)S(C)(=O)=O)cc1 | -19.7% | – |
| CC(=O)N1N=C(c2ccccc2)OC1c1cccnc1 (stereo not drawn) | 22.8% | – |
| CCOC(=O)c1ccc(N2C(=O)CC(N3CC(C)OC(C)C3)C2=O)cc1 (stereo not drawn) | 7.59% | – |
| N#Cc1c(C(F)(F)F)cc(-c2cccs2)nc1N1CCCCC1 | – | 10.4 µM (active) |
| O=C(CSc1nnnn1-c1ccccc1)NCc1ccco1 | -3.7% | – |
| CCOC(=O)c1cc(S(=O)(=O)NCCc2ccc(OC)c(OC)c2)cn1C | – | 13.1 µM (active) |
| CCNC(=O)CC1C(=O)N(c2ccc(OC)cc2)C(=O)N1CCOC (stereo not drawn) | 94.5% | – |
| Cc1cccc(OCCC(=O)OCc2csc(CC(=O)Nc3ccccc3C)n2)c1 | -1.27% | – |
| O=C(NC(C(=O)NCCN1CCOCC1)C12CC3CC(CC(C3)C1)C2)C1CCCCC1 (stereo not drawn) | -25.7% | – |
| COC(=O)c1c(NC(=O)C(=O)N2CCCCC2)sc2c1CC(C)(C)OC2 | -9.87% | – |
| CC1(C)Cc2c(sc3nc4n(c(=N)c23)CCCCC4)CO1 | -12.3% | – |
| COc1cccc(C(=O)NNC(=O)/C=C/c2ccccc2)c1 | 1.13% | – |
| COC(=O)c1ccc(NC(=O)CSc2nncn2-c2cccnc2)cc1 | -14.8% | – |
| Cc1ccc(-n2nc3c(=O)n(C(C)C(=O)NCc4ccc5c(c4)OCO5)nc(C)c3c2C)cc1 (stereo not drawn) | – | 1.31 µM (active) |
| Cn1cccc1C(=O)NNC(=O)COc1ccc(Br)cc1 | 25.8% | – |
| CN(CCOc1ccc(Br)cc1)CC(=O)Nc1cccc(S(=O)(=O)NC2=NCCC2)c1 | -7.64% | – |
| Cc1ccc(CN(C)Cc2cc(=O)oc3cc(C)c(Cl)cc23)cc1 | 1.06% | – |
| Nc1cccc(S(=O)(=O)Nc2ccc(SC(F)F)cc2)c1 | 39.2% | – |
| CSCC[C@H](NC(=O)N1CCn2c1nc1ccccc12)C(=O)NC1CCCCC1 | -11.6% | – |
| O=C(CCN1CCCO1)N1CCCC(N2CCN(c3cccc(C(F)(F)F)c3)CC2)C1 (stereo not drawn) | -24.3% | – |
| O=C1C(=O)N(CCCN2CCOCC2)C(c2ccc([N+](=O)[O-])cc2)/C1=C(\O)c1ccc2c(c1)OCCO2 (stereo not drawn) | -23.5% | – |
